Screening results as filed in PubChem.
Rows were chosen to be rich in hits. Some 19% of all compounds tested hit in one or more screens of this group.
ELG1 repair inh: ELG1-dependent DNA repair inhibition; HEK293T ELG1-luciferase reporter, luminescence, 16 h; DNA damage induced by 5-fluorouridine; Potency, µM (series often up to 46.1 µM), most hits filed as inhibitors; AID 504467; 330,000 compounds, 2.3% hits; note: nearly all actives have a fitted effect of over 55% in size
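Overnight (16 hr) co-exposure of 2,000 cells/well to 5-fluorouridine and compound at 37 °C preceded detection. Luciferase was quantified via ONE-Glo luminescence; loss of signal denotes inhibition.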
DT40 TDP1 CPT: growth inhibition of DT40 Tdp1-/-;hTDP1 cells with camptothecin (screen for TDP1 inhibitors); chicken DT40 Tdp1-/-;hTDP1 cells + 20 nM CPT, ATP luminescence, 48 h; Potency, µM (top dose mostly 46.2 µM), most hits filed as inhibitors; 420,000 compounds, 12% hits; note: nearly all actives have a fitted effect of over 55% in size
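Cell growth measured by CellTiter-Glo luminescence after a minimum 48 h, 37 C compound exposure with 20 nM CPT in Tdp1-knockout DT40 cells stably expressing hTDP1, seeded 400/well; qHTS titration format.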
DT40 TDP1 no CPT: qHTS for Inhibitors of human tyrosyl-DNA phosphodiesterase 1 (TDP1): qHTS in cells in absence of CPT. DT40 Tdp1-/- hTDP1 cells, no CPT, ATP luminescence, 48 h. Potency, µM (top dose mostly 46.2 µM), most hits filed as inhibitors. 420,000 compounds, 15% hits. AID 686978, 2013; note: nearly all actives have a fitted effect of over 55% in size
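Growth of hTDP1-complemented DT40 Tdp1-knockout cells is measured by ATP luminescence after at least 48 hr compound exposure at 37 °C, with DMSO substituting for the 20 nM CPT used in the parallel screen.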
IL-1B inflam inh: inflammasome signaling inhibition, IL-1 beta readout | THP-1 LPS/ATP IL-1B secretion, AlphaLISA, 16 h; active compounds read low | activity change, % at 57.5 µM | 360,000 compounds, 4.7% hits | AID 743279; in the data active = activity change below about -50%; inconclusive = mostly about -30% to -49%
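THP-1 cells pretreated 1 hr with compounds (up to 57.5 uM final), then stimulated with LPS (250 ng/mL final) plus ATP (1.25 mM final); secreted IL-1B measured by AlphaLISA after 16 hr, decreased signal indicating inhibition.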
HT1080 IDH1KD tx: toxicity to HT-1080 IDH1 knockdown cells (counter line); HT-1080 IDH1 knockdown viability, ATP luminescence, 48 h; AID 686971; Potency, µM (series often up to 46.1 µM), usual class: cytotoxic; 360,000 compounds, 2% hits
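CellTiter-Glo luminescence after 48 h compound exposure at 37 degrees C of IDH1-knockdown HT-1080 cells in 5% FBS RPMI. %Activity scaled between DMSO wells and cell-free media wells, with curves fitted and assigned curve classes.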
HT1080-NT tox: kills 2HG-producing HT-1080-NT fibrosarcoma cells | HT-1080-NT fibrosarcoma viability, CellTiter-Glo ATP luminescence, 48 h | Potency, µM (titrated, usually from 46.1 µM), actives largely listed as cytotoxic | 360,000 compounds, 1.6% hits | AID 686970;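 note: NT is the 2HG producing partner of a matched IDH1 knockdown line; nearly all actives have a fitted effect of over 55% in size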
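Compounds were tested in concentration-response format on HT-1080-NT cells for 48 hours at 37 degrees C. Cell viability came from CellTiter-Glo luminescence; curves were classified by r2, response magnitude and activity.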
A number is an active result; – = inactive; ? = inconclusive; · = not tested or not shown; [ ] = another dose, or the depositor's remark. Unless noted, calls come from the whole dose curve; as a rule, active = well fitted curve in the direction sought with a large enough effect; inconclusive = small, poorly fitted or top-dose-only effect, or another doubt; inactive = no such curve, though single readings can be large; an effect the other way counts as inactive or inconclusive.

SMILES | ELG1 repair inh | DT40 TDP1 CPT | DT40 TDP1 no CPT | IL-1B inflam inh | HT1080 IDH1KD tx | HT1080-NT tox
Cc1ccc(C(=O)C[n+]2cc(-c3ccc(C)cc3)n3c2CCCCC3)cc1 | 16µM | 0.21µM | 0.15µM | -96 | 18µM | 13µM
Cc1ccc(C(C)C)c(OCC(=O)Nc2c(C(=O)c3ccccc3)oc3ccccc23)c1 | · | – | ? | · | · | ·
C=C1CCC[C@]2(C)C[C@H]3OC(=O)C(CNCCN(C)C)[C@H]3CC12 (stereo partly specified) | – | ? | ? | – | ? | ?
CC1CCCN(S(=O)(=O)c2ccc(NC(=O)c3nc(SC(C)C)ncc3Cl)cc2)C1 (stereo unspecified) | · | 8.2µM | 13µM | · | · | ·
O=C(/C=C/c1ccc(Cl)cc1)Nc1cc(S(=O)(=O)N2CCOCC2)ccc1N1CCOCC1 | 26µM | ? | ? | ? | – | –
CCCSC1=C(C#N)C(c2ccc(OC)cc2)C2=C(CC(C)(C)CC2=O)N1 (stereo unspecified) | – | 5.17µM | 4.11µM | – | ? | ?
Cc1ccc(CSCc2ccc(C(=O)NCCC(C)C)o2)cc1 | ? | – | ? | -66.1 | – | –
CCc1nc2c(OCc3cccc(OC)c3)cccn2c1N(C)C(=O)c1ccccc1F | · | ? | ? | – | – | –
CC1(C)CC(=O)C(C2=NC3(CCCCC3)Cc3ccccc32)=C(O)C1 | – | – | – | – | – | –
COc1cccc(CNC(=O)c2cc3n(n2)CCCN(Cc2ccc(C)cc2)C3=O)c1OC | · | 23µM | 16µM | · | · | ·
Fc1ccc(NC(=S)N/N=C/c2cccc(Br)c2)c(F)c1 | – | 6.5µM | 4.1µM | – | – | ?
Cc1ccc(Nc2nc(N)nc(CN3CCN(Cc4ccc5c(c4)OCO5)CC3)n2)c(C)c1 | ? | ? | ? | – | – | –
CC1=NNC(=O)/C1=C\c1cn(-c2ccccc2)nc1-c1ccccc1 | ? | 5.8µM | 4.11µM | -104.3 | 13µM | 16.4µM
Cc1nc2ccc(NS(=O)(=O)c3ccc4c(c3)OCCO4)cc2s1 | ? | 1.8µM | 1.5µM | – | – | –
C[C@@H]1CN([C@@H](C)CO)S(=O)(=O)c2ccc(Br)cc2O[C@H]1CN(C)C(=O)Nc1ccc(C(F)(F)F)cc1 | · | ? | ? | – | ? | ?
CCOC(=S)SCC(=O)Nc1nc(C)c(C)s1 | – | 16µM | 21µM | – | – | ?
O=C1CC(c2ccccc2)Cc2[nH]c(=O)c(C(=O)Nc3cccc(Cl)c3)cc21 (stereo unspecified) | · | – | – | · | · | ·
O=C(NCCC1=CCCCC1)c1ccc2c(=O)n3nc(Nc4ccccc4)sc3nc2c1 | · | 2.3µM | 3.7µM | · | · | ·
O=C(NCc1ccccn1)c1cc(-c2ccc(-c3ccccc3)cc2)nc2ccccc12 | ? | 16µM | 8.2µM | – | ? | ?
CC(C)N(Cc1nc(-c2ccc3c(c2)OCO3)no1)Cc1nccn1C | – | – | ? | – | – | –
O=C1CN(C(=O)c2cc3ccccc3oc2=O)C(c2ccc(F)cc2)c2cc(Br)ccc2N1 (stereo unspecified) | – | 13µM | ? | – | – | –
CCCCNC(=O)C[C@@H]1C[C@@]2(C(=O)OCC)CCC=C2N(CCC2=CCCCC2)C1=O | · | 18µM | ? | – | – | –
Cc1cccc(C)c1NC(=O)Nc1cccs1 | – | 18.4µM | 18.4µM | – | – | –
O=C(O)/C=C/c1cn(-c2ccccc2)nc1-c1ccccc1 | – | – | – | – | – | –
Cc1cc(-c2nnc(SCC(=O)Nc3nc(-c4ccccc4)cs3)o2)no1 | – | 15µM | ? | – | – | –
SMILES | ELG1 repair inh | DT40 TDP1 CPT | DT40 TDP1 no CPT | IL-1B inflam inh | HT1080 IDH1KD tx | HT1080-NT tox
Clc1ccc(C2Nc3cccc4cccc(c34)N2)cc1 | ? | ? | ? | – | – | –
O=C(Nc1ccc2oc(-c3cccc(F)c3)nc2c1)c1ccc2ccccc2c1 | · | – | – | · | · | ·
CCCN1C2=C(C(=O)CC(C)(C)C2)C(c2ccc(F)cc2)C2=C1c1ccccc1C2=O (stereo unspecified) | ? | 20µM | ? | – | – | –
Cc1ccc(CSc2nc3c(c(=O)[nH]2)C(c2cccc(F)c2F)CC(=O)N3)cc1 (stereo unspecified) | · | 15µM | ? | · | · | ·
Cc1c(C(=O)Nc2ccc(Cl)cc2)c2ccccn2c1C(=O)c1ccccc1 | – | – | ? | – | – | –
O=S(=O)(c1ccccc1)N1CCC2(CC1)CO2 | – | ? | – | – | – | –
COc1cccc(-c2noc(-c3ccc(Cl)nc3)n2)c1 | ? | ? | – | -75 | – | –
Cc1ccc(C2=NS(=O)(=O)N(C)C(C(=O)Nc3ccc(F)cc3F)=C2)cc1 | – | 21µM | ? | – | – | –
O=C(c1cnc2n(c1=O)CCS2)N1CCN(C(c2ccccc2)c2ccc(Cl)cc2)CC1 (stereo unspecified) | ? | 12µM | 21µM | – | – | –
NC(=O)Nc1cccc2ccccc12 | – | – | – | – | – | –
c1cc2c3c(cccc3c1)NN=N2 | · | ? | ? | – | – | –
CC(C)CN1CCCC(N2CCN(c3cccc(Cl)c3)CC2)C1 (stereo unspecified) | – | – | – | – | – | –
CN(C)c1ncc2nc(-c3cccs3)c(=O)n(C)c2n1 | · | – | – | · | · | ·
COc1ccc(CNC(=O)C(=O)NCCC2CCCCN2S(=O)(=O)c2cccs2)cc1 (stereo unspecified) | ? | ? | ? | – | – | –
CC1(Cc2cc(Cl)ccc2C(F)(F)F)C(=O)Nc2ccc(OC(F)(F)F)cc21 (stereo unspecified) | · | 23µM | 13µM | – | 21µM | ?
C[C@@H]1CN(Cc2ccc3c(c2)CN(Cc2cccc(O)c2)CCO3)C[C@H](C)O1 | · | –[9.04 µM] | ? | · | · | ·
CN1C(=O)N(CC(=O)Nc2nccs2)C(=O)C12CCCCC2 | ? | – | – | – | – | –
COCCNC(=O)c1c(N)n(CCCn2ccnc2)c2nc3ccccc3nc12 | ? | – | – | ? | – | –
